40 compounds from PubChem BioAssay (NCI) can be followed below.

“And” between values parts separate entries of the source, which are not always exact repeats. Equal values may be shown once. Compounds without any hit were thinned out: in the full panel of roughly 83,000, 20% have a hit.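 Each cell line was grown in a 96-well plate and treated with one concentration of compound for 48 hours. Values below 10 were considered active.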 A number with no mark means an inactive call. The source made the active and inactive calls.

The subject of this assay is MDA-MB-468 breast. Briefly: NCI-60 one-dose screen, 48 h (100 = growth as untreated, 0 = no growth, -100 = all killed). The settings on record: 10 µM unless noted.
Consider `C#Cc1ccc(-n2c(/C=C/c3ccc4ccccc4c3)nc3ncccc3c2=O)cc1`, for which the growth was -16.1% (active).

`CNC(=O)c1cccc(Cn2nc(C)c(NC(=O)c3ccc(COc4ccc(C(F)(F)F)cc4C)cc3)c2C)c1`: the growth was -6.26% (active). For `Oc1ccccc1/C=N\NC(=S)N/N=C/c1ccccc1O`, the growth was 32.2% and 11.3%. On to `CCCCCCCCCc1ccc(OCCOCCOCCOCCOCCOCCOCCOCCOCCO)cc1`, for which the growth is -11.7% (active). As to `Clc1ccc2c(N3CCN(c4ccnc(NC5CCCCC5)n4)CC3)ccnc2c1`, the growth was 29.4%. Then `COc1ccc(/C=C(\C#N)n2nnc3cc(F)c(F)cc32)cc1`, with 8.69% (active); and `O=C1C(c2ccccc2)=C(N2CCc3ccccc32)OC1(Cl)Cl`, with 78.4%; and `Cc1cc(=O)oc2cc(O)cc(O)c12`, with 103%.

In the case of `O=S(=O)(Nc1ccc(Br)cc1)c1ccc(-c2cnc(C3CC3)o2)cc1`, the growth is -12.4% (active).

As to `CCCCC/C=C/C(C)=C/C1CC(C)C/C=C/CCC(O)C(OC(N)=O)CCC(C)CC(O)C(C)C(=O)O1` (stereo not given), the growth was 94.9%. `CN(C)c1ccc(/C=N/Nc2nc(N/N=C/c3ccc(N(C)C)cc3)nc(N3CCCCC3)n2)cc1`: the growth is 36.3%. Then `COc1ccc(OC)c(/C=C/C(=O)N/N=C/c2ccccc2)c1`, with 28.1%; and `O=C(/C=C/C12c3ccccc3C(c3ccccc31)C1C(=O)NC(=O)C12)c1ccncc1` (stereo not given), with 6.35% (active).

For the compound `Nc1ccc2c(c1Br)Cc1ccccc1-2`, the growth was 111%.

On to `COC(=O)C(OC(C)=O)C(OC(C)=O)c1ccc(OC)c(OC)c1` (stereo not given), for which the growth was 108%. Then `COc1cc2ccnc(C=O)c2cc1OC`, with 82.5%; and `FC(F)(F)c1nc2c(NCc3ccc(-c4ccccc4)cc3)cccc2[nH]1`, with 70.2%. On to `N#CCCN1C(=O)CCC1C(=O)O` (stereo not given), for which the growth is 103%. For the compound `C=CCn1c(SCC(=O)Nc2ccc(C(=O)/C=C/c3cc(OC)c(OC)c(OC)c3)cc2)nnc1-c1c[nH]c2ccccc12`, the growth was 37%. Then `COc1cc(-c2nc3sccn3c2-c2ccnc(NCCNS(=O)(=O)c3ccc(F)cc3)n2)ccc1F`, with 4.24% (active). `OCCCc1n(Cc2ccc3ccccc3c2)c2ccccc2[n+]1Cc1ccc2ccccc2c1`: the growth is -27.7% (active). With `CN(C)CCCN(c1nc(C(Cl)(Cl)Cl)ns1)c1nc(C(Cl)(Cl)Cl)ns1`, the growth was 14.5%.

As to `O=C(O)c1ccc(-n2cc(CNc3cc(F)c(F)c(F)c3)c(-c3ccc(F)cc3)n2)cc1`, the growth was 115%. Then `Cc1cnc(-c2ccc(-c3ccc(NC(=O)Nc4c(F)cc(F)cc4F)cc3F)c3c2C(=O)NC3)[nH]1`, with 39.6%. On to `CCN1C(=O)N(CC)C2C1NN=c1s/c(=C3\C(=O)N(C4CCCC4)c4ccccc43)c(=O)n12` (stereo not given), for which the growth is -43.2% (active). As for `N#Cc1cc(-c2nc3ccccc3s2)c(=O)n(NS(=O)(=O)c2ccccc2)c1N`, the figure is 118%. Then `CCN(CC)C(=O)/C=C(/C)c1ccccc1`, with 87.6%; and `Cc1cc(NCCCNc2ccnc3cc(Cl)ccc23)nc(N2CCN(C)CC2)n1`, with 65.4%; and `CSc1nc(C)c(C(=O)CCN2CCN(c3ccccn3)CC2)s1`, with 87.1%. With `N#CC1C(C#N)C(C(=O)c2ccc(Br)cc2)N2c3ccccc3C=CC12` (stereo not given), the growth is -7.38% (active).

As to `Fc1cccc(CNc2c3ccccc3nc3ccccc23)c1F`, the growth was 22%.

Take `CC/C(=C\c1ccc(N(C)C)cc1)c1ccncc1`: the growth was -12.7% (active). As for `Cc1ccc(C(=O)Nc2nc3c(s2)CN(Cc2ccccc2)CC3)cn1`, the figure is 67.1%; as for `C=C(C)[C@@H]1CC[C@]2(C(=O)N3CCN(C)CC3)CC[C@]3(C)[C@H](CC[C@@H]4[C@@]5(C)C/C(=C/c6ccco6)C(=O)C(C)(C)[C@@H]5CC[C@]43C)[C@@H]12`, 64.6%.

As for `COc1cccc2nc(Nc3cccc(NC(=O)c4cc(N5CCOCC5)cc(C(F)(F)F)c4)c3)ccc12`, the growth was 67.3%. As for `CC(=O)Nc1nccs1`, the figure is 107%.

Consider `CS(=O)(=O)C1=CN(CCO)C(=O)N2CCCN=C12`, for which the growth is 93.3%. For `CCCCCCCCCCCCSC(=N)N`, the growth was -58.5% (active). Then `CCCCCSc1ccc2nc(NC(=O)OCC)sc2c1`, with -10.5% (active); and `CCOC(=O)C/C(=N\Nc1cc(=O)[nH]c2ccc(OC)cc12)C(=O)OCC`, with 89.1%.
